Assay results: PubChem BioAssay (NCATS)
“And” between values parts separate entries of the source, which are not always exact repeats. Equal values may be shown once. Inconclusive results are not listed. The source made the active and inactive calls. Calls come from the whole dose curve; as a rule, active = well fitted inhibition curve with a large enough effect; inconclusive = small, poorly fitted or top-dose-only effect; inactive = flat fitted curve, though single readings scatter.

system: astro; test: Drug repurposing screens with cells derived from glioblastoma tumor samples (AID 1345199); conditions: viability, ATP luminescence, 48 h; series mostly up to 45.9 µM; activity, negative = cell killing: at the top concentration; note: nearly all actives have a fitted effect of over 40% in size
Protocol: CD133+ cells were isolated from GBM patient biopsies and cultured as neurospheres. Neurospheres from four patients were used to screen the NCATS pharmaceutical collection (NPC) library of approved drugs and bioactive compounds. […] The neurospheres were incubated with drugs for 48 hours in 1536-well format, then assayed with an ATP content cell viability assay. […] These hits were cherry picked to confirm activity in the four original GBM lines screened plus three other slower growing GMB lines (unable to yield enough cells for a full primary screen). Variable activities of the confirmed primary hits in the different GBM patient lines were observed. The patient line 206 responded to the greatest number of compounds and line 923 responded to the least amount of active compounds.
% is set by controls: 0 for no effect and ±100 for the full control effect; potency is the fitted concentration of half-maximal effect.

Row | Compound | Potency | activity, negative = cell killing
1 | O=C(NCCN1CCOCC1)c1ccc(Cl)cc1 | inactive | 
2 | CCN(CC)C(=O)c1ccc(O)c(OC)c1 | inactive | 
3 | NC[C@@H]1O[C@@H](O[C@H]2[C@@H](O)[C@H](O[C@@H]3[C@@H](O)[C@@H](N)C[C@H](N)[C@H]3O[C@H]3O[C@H](CN)[C@@H](O)[C@@H](O)[C@H]3N)O[C@H]2CO)[C@H](N)[C@@H](O)[C@@H]1O |  | -4.86% (inactive)
4 | CCn1cc(C(=O)O)c(=O)c2ccc(C)nc21 |  | -19% (inactive)
5 | CN(C)c1cc(NC(=O)CNC(C)(C)C)c(O)c2c1C[C@@H]1C[C@H]3[C@H](N(C)C)C(=O)C(C(N)=O)=C(O)[C@@]3(O)C(=O)C1=C2O |  | -14.6% (inactive)
6 | CCN(CC)CCOC(=O)c1ccc(N)cc1 |  | -8.76% [at 21.2 µM] (inactive)
7 | NCCS | inactive | 
8 | N#C[C@H]1C[C@H]2C[C@@H]2N1C(=O)[C@@H](N)C12CC3CC(CC(O)(C3)C1)C2 |  | -3.57% (inactive)
9 | CC(=O)N[C@@H](CS)C(=O)O |  | -9.49% (inactive)
10 | CC1=C(/C=C/C(C)=C/C=C/C(C)=C/C(=O)Nc2ccc(O)cc2)C(C)(C)CCC1 | 11.2 µM (active) | 
11 | O=c1[nH]cnc2c1ncn2[C@H]1CC[C@@H](CO)O1 |  | -8.88% (inactive)
12 | CC(=O)CCCCn1c(=O)c2c(ncn2C)n(C)c1=O |  | -12.2% [at 21.2 µM] (inactive)
13 | O=C1NC(=O)C(c2ccccc2)(c2ccccc2)N1 |  | -16% (inactive)
14 | CC(C)(C)c1ccc(C(O)CCCN2CCC(C(O)(c3ccccc3)c3ccccc3)CC2)cc1 (stereo not given) | 35.5 µM (active) and 20 µM (active) | 
15 | CCN(CC)CCNC(=O)c1ccc(N)cc1 |  | 3.86% (inactive)
16 | C[C@@H](O)[C@H]1C(=O)N2C(C(=O)O)=C(S[C@@H]3CN[C@H](C(=O)N(C)C)C3)[C@H](C)[C@H]12 |  | -13.1% (inactive)
17 | CC(=O)Oc1cc2c(s1)CCN(C(C(=O)C1CC1)c1ccccc1F)C2 (stereo not given) |  | 0.982% (inactive)
18 | CCOC(=O)O[C@]1(C(=O)OCCl)CC[C@@H]2[C@H]3CCC4=CC(=O)C=C[C@]4(C)[C@@H]3[C@@H](O)C[C@@]21C |  | -19.6% (inactive)
19 | CC/C(=C(\c1ccccc1)c1ccc(OCCN(C)C)cc1)c1ccccc1 | 25.1 µM (active) | 
20 | CC1(C)O[C@H]2C[C@@H]3[C@H]4CCC5=CC(=O)C=C[C@]5(C)[C@@]4(F)[C@@H](O)C[C@]3(C)[C@]2(C(=O)CO)O1 |  | -15% (inactive)

Row | Compound | Potency | activity, negative = cell killing
21 | CC(C(=O)O)c1ccc(-c2ccccc2)c(F)c1 (stereo not given) |  | -10.6% [at 21.2 µM] (inactive)
22 | CC(C)NCC(O)COc1cccc2[nH]ccc12 (stereo not given) |  | -16.5% (inactive)
23 | COc1cc2ncnc(Nc3ccc(F)c(Cl)c3)c2cc1OCCCN1CCOCC1 | 20 µM (active) | 
24 | O=C1NCC2(CCN(CCc3ccccc3)CC2)O1 |  | -12.8% (inactive)
25 | O=C(O)Cc1cccc2ccccc12 | inactive | 
26 | Clc1ccc(Cn2c(CN3CCCC3)nc3ccccc32)cc1 |  | -14.8% [at 21.2 µM] (inactive)
27 | CCCNC(=O)NS(=O)(=O)c1ccc(Cl)cc1 |  | -0.853% (inactive)
28 | CN1[C@@H]2CCC[C@@H]1CC(NC(=O)c1nn(C)c3ccccc13)C2 (stereo not given in full) |  | 0.323% (inactive)
29 | CCN1CCC[C@H]1CNC(=O)c1cc(S(N)(=O)=O)ccc1OC |  | 2.28% (inactive)
30 | CC(C)OC(=O)C(C)(C)Oc1ccc(C(=O)c2ccc(Cl)cc2)cc1 |  | -25.4% (inactive)
31 | Cc1cnc(C(=O)O)c[n+]1[O-] | inactive | 
32 | C[N+](C)(C)CCCCCC[N+](C)(C)C |  | -11.5% (inactive)
33 | O=C(CCCCCCC(=O)Nc1ccccc1)NO | 10 µM (active) and 8.91 µM (active) | 
34 | Cc1cccc(C)c1OCC(C)N (stereo not given) |  | -20.5% (inactive)
35 | NC(N)=Nc1nc(CSCC/C(N)=N/S(N)(=O)=O)cs1 |  | -1.97% (inactive)
36 | COc1ccccc1N1CCN(CCCNc2cc(=O)n(C)c(=O)n2C)CC1 | inactive | 
37 | Cc1nnc(C(C)C)n1C1C[C@H]2CC[C@@H](C1)N2CC[C@H](NC(=O)C1CCC(F)(F)CC1)c1ccccc1 (stereo not given in full) |  | -16% (inactive)
38 | COC(=O)[C@@H]1[C@H]2C[C@H]3c4[nH]c5ccccc5c4CCN3C[C@@H]2CC[C@@H]1O |  | 2.01% (inactive)
39 | C[N+]1(C)[C@@H]2CC(OC(=O)[C@H](CO)c3ccccc3)C[C@H]1[C@H]1O[C@@H]12 (stereo not given in full) |  | -13% (inactive)
40 | OC[C@@H](O)[C@H](O)[C@H](O)[C@@H](O)CO | inactive | 
